Laboratory results published in PubChem BioAssay (EPA / NIEHS).
The source made the active and inactive calls. The calls were made as follows: active = hit-call score of the fitted dose curve at least 0.9, where 1 is the maximum; inactive = score below 0.9.

What was measured:
[1] = read-out: Human Leukocyte Antigen - DR isotype (HLADR), HLA-DRA (gene 3122); experiment: BSK_BE3C_HLADR: BioMAP Diversity Plus: BE3C Assay for Human Leukocyte Antigen - DR isotype (HLADR) Biomarker Activity (AID 2283032); conditions: primary human bronchial epithelial cells; actives raise or lower the signal
How it was run: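 ELISA read-out of HLA-DR on human lung bronchial epithelial primary cells, measured 24 h post-dosing. Both increases and decreases were scored relative to DMSO vehicle.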

[2] = read-out: Vascular cell adhesion molecule 1 (VCAM1), VCAM1 (gene 7412); experiment: BSK_4H_VCAM1: BioMAP Diversity Plus: 4H Assay for Vascular cell adhesion molecule 1 (VCAM1) Biomarker Activity (AID 2283033); conditions: primary human endothelial cells (HUVEC); actives raise or lower the signal
How it was run: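 ELISA read-out of VCAM-1 on human umbilical vein endothelium 24 hours after chemical dosing; gain or loss of signal was fitted relative to DMSO, with sulforhodamine B staining of parallel cultures flagging overt cytotoxicity.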

[3] = read-out: Interferon-gamma inducible Protein 10 (IP10), CXCL10 (gene 3627); experiment: BSK_BE3C_IP10: BioMAP Diversity Plus: BE3C Assay for Interferon-gamma inducible Protein 10 (IP10) Biomarker Activity (AID 2283034); conditions: primary human bronchial epithelial cells; actives raise or lower the signal
How it was run: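 Chemical is dosed onto human lung bronchial epithelial primary cells, cultures are incubated 24 h, and IP-10 is then quantified by ELISA. Gain or loss of signal is fitted in both directions relative to DMSO.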

[4] = read-out: Monokine induced gamma interferon (MIG), CXCL9 (gene 4283); experiment: BSK_BE3C_MIG: BioMAP Diversity Plus: BE3C Assay for Monokine induced gamma interferon (MIG) Biomarker Activity (AID 2283035); conditions: primary human bronchial epithelial cells; actives raise or lower the signal
How it was run: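 Primary human bronchial epithelial cells treated for 24 h; MIG levels measured by ELISA, fitted bidirectionally versus DMSO. Parallel SRB total-protein staining assessed cytotoxicity.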

[5] = read-out: Transforming growth factor beta 1 (TGFb1), TGFB1 (gene 7040); experiment: BSK_BE3C_TGFb1: BioMAP Diversity Plus: BE3C Assay for Transforming growth factor beta 1 (TGFb1) Biomarker Activity (AID 2283036;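 also: TGF-b1 protein level measured by ELISA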); conditions: primary human bronchial epithelial cells; actives raise or lower the signal
How it was run: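 Primary human lung bronchial epithelial cells; compound exposure 24 h; TGF-b1 by ELISA; bidirectional fit, DMSO baseline. Parallel SRB total-protein staining for cytotoxicity.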

[6] = read-out: Plasminogen activator inhibitor-1 (PAI1), SERPINE1 (gene 5054); experiment: BSK_BE3C_PAI1: BioMAP Diversity Plus: BE3C Assay for Plasminogen activator inhibitor-1 (PAI1) Biomarker Activity (AID 2283037); conditions: primary human bronchial epithelial cells; actives raise or lower the signal
How it was run: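 Primary human lung bronchial epithelial cells; chemical dosing; 24 h; PAI-1 measured by ELISA; bidirectional fit referenced to DMSO as negative control.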

[7] = read-out: urokinase plasminogen activator (uPA), PLAU (gene 5328); experiment: BSK_BE3C_uPA: BioMAP Diversity Plus: BE3C Assay for urokinase plasminogen activator (uPA) Biomarker Activity (AID 2283038); conditions: primary human bronchial epithelial cells; actives raise or lower the signal;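 also: uPA protein level quantified by ELISA in cell cultures; uPA read one day after compound addition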
How it was run: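 ELISA read-out of uPA in human lung primary bronchial epithelial cultures, 24 h post-dosing. Gain or loss of signal fitted bidirectionally relative to DMSO baseline; cytotoxicity checked in parallel cultures via SRB total protein stain.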

[8] = read-out: Urokinase-type plasminogen activator receptor (uPAR), PLAUR (gene 5329); experiment: BSK_BE3C_uPAR: BioMAP Diversity Plus: BE3C Assay for Urokinase-type plasminogen activator receptor (uPAR) Biomarker Activity (AID 2283039); conditions: primary human bronchial epithelial cells; actives raise or lower the signal
How it was run: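 Human bronchial epithelial primary cells; chemical exposure 24 h; uPAR by ELISA; bidirectional fit vs DMSO control.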

[9] = read-out: Interleukin-6 (IL6), IL6 (gene 3569); experiment: BSK_CASM3C_IL6: BioMAP Diversity Plus: CASM3C Assay for Interleukin-6 (IL6) Biomarker Activity for (AID 2283040); conditions: primary human coronary artery smooth muscle cells; actives raise or lower the signal
[10] = read-out: Tissue plasminogen activator (tPA), PLAT (gene 5327); experiment: BSK_BE3C_tPA: BioMAP Diversity Plus: BE3C Assay for Tissue plasminogen activator (tPA) Biomarker Activity (AID 2283041); conditions: primary human bronchial epithelial cells; actives raise or lower the signal
How it was run: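 Primary human lung bronchial epithelial cultures receive test chemical; after 24 h, tPA is quantified by ELISA, and gain or loss of signal is fitted bidirectionally relative to DMSO baseline.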

[11] = read-out: Interleukin-8 (IL8), CXCL8 (gene 3576); experiment: BSK_CASM3C_IL8: BioMAP Diversity Plus: CASM3C Assay for Interleukin-8 (IL8) Biomarker Activity (AID 2283042); conditions: primary human coronary artery smooth muscle cells; actives raise or lower the signal;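 also: IL-8 protein level quantified by ELISA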
[12] = read-out: Human Leukocyte Antigen - DR isotype (HLADR), HLA-DRA (gene 3122); experiment: BSK_CASM3C_HLADR: BioMAP Diversity Plus: CASM3C Assay for Human Leukocyte Antigen - DR isotype (HLADR) Biomarker Activity (AID 2283043); conditions: primary human coronary artery smooth muscle cells; actives raise or lower the signal;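 also: cell-surface HLA-DR protein level quantified by ELISA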
[13] = read-out: Macrophage colony-stimulating factor (MCSF), CSF1 (gene 1435); experiment: BSK_CASM3C_MCSF: BioMAP Diversity Plus: CASM3C Assay for Macrophage colony-stimulating factor (MCSF) Biomarker Activity (AID 2283044); conditions: primary human coronary artery smooth muscle cells; actives raise or lower the signal;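 also: M-CSF protein amount quantified by ELISA after 24 h exposure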
[14] = read-out: Low-density lipoprotein receptor (LDLR), LDLR (gene 3949); experiment: BSK_CASM3C_LDLR: BioMAP Diversity Plus: CASM3C Assay for Low-density lipoprotein receptor (LDLR) Biomarker Activity (AID 2283045); conditions: primary human coronary artery smooth muscle cells; actives raise or lower the signal;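 also: LDLR protein level on the cell surface quantified by ELISA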
[15] = read-out: Monocyte Chemoattractant Protein-1 (MCP1), CCL2 (gene 6347); experiment: BSK_CASM3C_MCP1: BioMAP Diversity Plus: CASM3C Assay for Monocyte Chemoattractant Protein-1 (MCP1) Biomarker Activity (AID 2283046); conditions: primary human coronary artery smooth muscle cells; actives raise or lower the signal;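 also: MCP-1 level quantified by ELISA 24 h after dosing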
[16] = BSK_CASM3C_Proliferation: Cell Proliferation Assessment in the BioMAP Diversity Plus: CASM3C Assay (AID 2283047); conditions: primary human coronary artery smooth muscle cells;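 also: sulforhodamine B total protein stain as relative cell number at 560 nm; sub-confluent cells exposed 48 h before staining; fitted both ways against DMSO so gain or loss of cell number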
[17] = read-out: Monokine induced gamma interferon (MIG), CXCL9 (gene 4283); experiment: BSK_CASM3C_MIG: BioMAP Diversity Plus: CASM3C Assay for Monokine induced gamma interferon (MIG) Biomarker Activity (AID 2283048); conditions: primary human coronary artery smooth muscle cells; actives raise or lower the signal
[18] = read-out: serum amyloid A (SAA), SAA1 (gene 6288); experiment: BSK_CASM3C_SAA: BioMAP Diversity Plus: CASM3C Assay for serum amyloid A (SAA) Biomarker Activity (AID 2283049); conditions: primary human coronary artery smooth muscle cells; actives raise or lower the signal;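 also: SAA protein level quantified by ELISA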
[19] = BSK_CASM3C_SRB: Viability Assessment in the BioMAP Diversity Plus: CASM3C Assay (AID 2283050); conditions: primary human coronary artery smooth muscle cells;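 also: total protein by SRB staining as cytotoxicity measure in parallel cultures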
[20] = read-out: Thrombomodulin, THBD (gene 7056); experiment: BSK_CASM3C_Thrombomodulin: BioMAP Diversity Plus: CASM3C Assay for Thrombomodulin Biomarker Activity (AID 2283051); conditions: primary human coronary artery smooth muscle cells; actives raise or lower the signal;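 also: thrombomodulin protein level measured by ELISA 24 h after dosing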

Measured: AC50

CCCCCCC(C)OC(=O)COc1nc(F)c(Cl)c(N)c1Cl (stereo unspecified)
active: [2] 39 µM | [11] 32.9 µM | [12] 31.9 µM | [13] 30.2 µM | [15] 29.9 µM | [16] 36.1 µM | [17] 31.6 µM | [18] 25.7 µM | [19] 35.3 µM | [20] 29.7 µM
inactive: [1] | [3] | [4] | [5] | [6] | [7] | [8] | [9] | [10] | [14]

O=C(O)c1ccccc1
not listed: [3]
inactive: all other assays above

CCOC(=O)COc1cc(-n2ncc(C(F)(F)F)c(C)c2=O)c(F)cc1Cl
active: [8] 0.459 µM
not listed: [3]
inactive: all other assays above

CCN(Cc1c(F)cccc1Cl)c1c([N+](=O)[O-])cc(C(F)(F)F)cc1[N+](=O)[O-]
active: [2] 4.57 µM | [14] 13.5 µM | [16] 12.3 µM
inactive: all other assays above

O=C(O)C1(C(=O)Nc2ccc(Cl)cc2Cl)CC1
active: [1] 10.7 µM | [3] 23.8 µM
inactive: all other assays above

CCCCOCCOCCOCc1cc2c(cc1CCC)OCO2
not listed: [3]
inactive: all other assays above

CCC(C)OC(=O)N1CCCCC1CCO (stereo unspecified)
not listed: [3]
inactive: all other assays above

COC(=O)c1ccc(I)cc1S(=O)(=O)NC(=O)Nc1nc(C)nc(OC)n1
not listed: [3]
inactive: all other assays above

CCN(CC)C(=O)c1cccc(C)c1
not listed: [3]
inactive: all other assays above

CC(=O)[C@H]1CC[C@H]2[C@@H]3CCC4=CC(=O)CC[C@]4(C)[C@H]3CC[C@]12C
active: [12] 8.61 µM | [15] 3.95 µM | [16] 12.7 µM
not listed: [2]
inactive: all other assays above

C#CCOC(=O)[C@@H](C)Oc1ccc(Oc2ncc(Cl)cc2F)cc1
not listed: [3]
inactive: all other assays above

COC(=O)c1ccccc1C(=O)O
not listed: [3]
inactive: all other assays above

O=C(c1ccccc1)C1CCCCC1
active: [10] 33.3 µM
not listed: [3]
inactive: all other assays above

c1ccc2[nH]c(-c3cscn3)nc2c1
not listed: [3]
inactive: all other assays above

CCC(O)=C1C(=O)CC(C(=O)O)CC1=O (stereo unspecified)
not listed: [3]
inactive: all other assays above

Cc1nn(C)c(Oc2ccccc2)c1C=NOCc1ccc(C(=O)OC(C)(C)C)cc1
active: [1] 0.814 µM | [6] 7.02 µM | [16] 20 µM | [20] 16.3 µM
not listed: [3]
inactive: all other assays above

CN(C)C(=O)Nc1ccc(Cl)c(Cl)c1
not listed: [3]
inactive: all other assays above

CC(=O)S[C@@H]1CC2=CC(=O)CC[C@]2(C)[C@H]2CC[C@@]3(C)[C@@H](CC[C@@]34CCC(=O)O4)[C@H]12
active: [2] 34.3 µM | [11] 23.6 µM | [12] 27.3 µM | [15] 20 µM | [16] 31.4 µM
not listed: [3]
inactive: all other assays above

OB(O)O
not listed: [3]
inactive: all other assays above

CCCCOC(=O)[C@@H](C)Oc1ccc(Oc2ccc(C(F)(F)F)cn2)cc1
not listed: [3]
inactive: all other assays above

CCOC(=O)[C@H](C)Oc1ccc(Oc2nc3ccc(Cl)cc3o2)cc1
active: [6] 3.97 µM
not listed: [3]
inactive: all other assays above

COc1c(Cl)ccc(Cl)c1C(=O)O
not listed: [3]
inactive: all other assays above

COC(=O)c1cccc(C)c1S(=O)(=O)NC(=O)Nc1nc(OCC(F)(F)F)nc(N(C)C)n1
not listed: [3]
inactive: all other assays above

CCCOC(=O)NCCCN(C)C
active: [1] 4.29 µM | [8] 0.148 µM
not listed: [3]
inactive: all other assays above

CCCN(CCC)c1c([N+](=O)[O-])cc(C(F)(F)F)c(N)c1[N+](=O)[O-]
active: [1] 11.6 µM | [2] 20 µM | [4] 22.9 µM | [6] 36.2 µM | [16] 28.1 µM | [20] 3.97 µM
not listed: [3] | [8]
inactive: all other assays above

CCCOC(=O)c1ccc(C(=O)OCCC)nc1
not listed: [3]
inactive: all other assays above
